This is one part of a sample in which hits are shown more often than they occur.
Pf Dd2 inh – inhibitors of Plasmodium falciparum Dd2 growth | AID 1347417 | Potency, µM (doses to about 28.9 µM), inactives show at the top dose activity, negative = inhibition, actives largely listed as inhibitors | P. falciparum Dd2 growth, SYBR Green, 72 h | 120,000 tested, 4.3% active; active means well fitted inhibition curve with a large enough effect;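 further: plate controls were DMSO vehicle for no effect and reference drug for full effect; nearly all actives have a fitted effect of over 65% in size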
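Readout: SYBR Green fluorescence, 485 nm excitation, 535 nm emission, after ~16 h lysis at 37C. Before that, Dd2-infected red cells (2.5% hematocrit) grew 72 h with compound, 29 uM top final concentration.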
Numbers without * were called inactive; i = inactive; ! = a repeat was not active; [ ] = another dose, or the depositor's remark. Potency means the concentration at half of the fitted maximal effect.

SMILES	Pf Dd2 inh
CC(=O)c1ccc(NC(=O)CC2Nc3cc(C)c(C)cc3NC2=O)cc1 (centres undefined)	5µM*
COc1ccc(-c2cnc([C@@H]3COCCN3Cc3ccncc3)[nH]2)cc1	i
COc1cc2c(cc1OC)C(COc1cc(C)cc(C)c1)N(C(=O)c1ccc(S(=O)(=O)N3CCCC3)cc1)CC2 (centres undefined)	3.2µM*
c1ccc(-c2ccc(CN3CCCC3)cc2)c(CN2CCOCC2)c1	8.9µM*
CCCCN(C)CCCNC(=O)C1CCN(S(=O)(=O)CC)CC1	9%
Cc1cc(C)cc(Nc2nc(-c3ccccc3F)no2)c1	13µM*
O=C(Nc1ccccc1)N1CC(Oc2ccc(-c3noc(-c4ccncc4)n3)cc2)C1	-18%
CC1=NS(=O)(=O)N(C)C=C1C(=O)OCc1nc(-c2cccs2)no1	6%
CCOC(=O)c1cccc(NC(=O)N2CC[C@@H](CC(=O)N3CCOCC3)[C@@H](CC)C2)c1	-11%[44.1 µM]
O=C1CCN(C(=O)C2(c3ccccc3)CC2)CCCCCCN1	-23%
CC(C)n1cccc1C(=O)N1CC[C@H](N2CCN(C)CC2)[C@H](CCC(=O)O)C1	9%
COc1ccc2nc(N(Cc3cccnc3)C(=O)C3COc4ccccc4O3)sc2c1 (centres undefined)	i
O=C(c1ccc(C(F)(F)F)cc1)N1CCC2(C1)C(=O)N(Cc1ccccc1)c1ccccc12 (centres undefined)	-15%
Cc1ccc(-n2nc(C(=O)N3CCN(c4ccccc4F)CC3)c3c4ccccc4n(C)c3c2=O)cc1	29%
COc1cc(Nc2nc(-c3ccccc3)no2)cc(OC)c1OC	-4%
O=C(NC1CCCC1)c1ccc2c(=O)n(Cc3ccccc3)c(SCc3cccc(F)c3)nc2c1	17%
O=C(NCCOc1ccccc1)c1cnc2n1CCN(Cc1ccc3[nH]ccc3c1)CC2	13µM*
COc1cc(CN2CCC3(CC2)[C@H](O)C[C@@H]3OCCN)cc(OC)c1	-3%
COc1ccc(-c2cn3nc(N4CCC(C(=O)Nc5cc(Cl)ccc5OC)CC4)sc3n2)cc1	i
OCc1cccc(-c2ccc3ncc(Nc4cccnc4)n3n2)c1	-4%[44.1 µM]
Cc1nn(-c2ccc(C(C)C)cc2)c(C)c1[C@@H]1C=C[C@@H](NC(=O)NCc2ccccc2)C1	-30%[44.1 µM]
COc1ccc(CNC(=O)CSc2nc(-c3ccc(OC)cc3)cc(C(F)(F)F)n2)cc1	5%
COCC1(c2nc(C3CCOCC3)nn2C(C)(C)C)CC1	6%
CC(C)(C)OC(=O)N1CCC(c2c(C(=O)Nc3ccc4c(c3)OCCO4)cnn2-c2ccccc2)CC1	7.9µM*
O=C(NCCOc1ccccc1)c1cnc2n1CCN(Cc1ccccc1O)CC2	1%[44.1 µM]
SMILES	Pf Dd2 inh
CCCC(=O)Nc1c(C(=O)N2CCN(c3ccccc3)CC2)oc2ccccc12	120%[5.79 µM]
CC1=C(C(=O)OC2CCCCCC2)C(c2c(F)cccc2Cl)CC(=O)N1 (centres undefined)	-14%
CCOc1ccc(/C=C/c2nc3ccccc3n2S(=O)(=O)c2cccc(Cl)c2)cc1	3.5µM*
COCCNC(=O)[C@@H]1C[C@H](Oc2ccccc2)CN1C(=O)c1n[nH]c(=O)c2ccccc12	-6%
Cc1cc(C)n(Cc2ccc(-c3nc(C)no3)cc2)n1	4%
COc1ccc(NC(=O)CSc2nc(-c3ccccc3)c3ccccc3n2)cc1	27%
COCCN1CCC(N2CCN(S(=O)(=O)c3ccc(Cl)cc3C)CC2)C1=O (centres undefined)	-8%
CCOc1ccccc1NC(=O)Cn1ccn2nc(-c3ccc(F)cc3)c(CO)c2c1=O	i
CC(C)NC(=O)C1COC2(CCN(C(=O)CC(C)(C)C)CC2)N1C(=O)c1ccccc1 (centres undefined)	-25%
COc1ccc(/C=C/C(=O)Nc2nc3n(n2)C(c2ccccc2)C=C(c2ccc(Cl)cc2)N3)cc1 (centres undefined)	5µM*
COc1ccc(C(=O)c2sc(Nc3cc(Cl)ccc3C)nc2N)cc1OC	54%
Cc1cc(C)cc(C(=O)N2CCCC(n3cc(-c4nc(C(C)C)no4)nn3)C2)c1 (centres undefined)	136%
O=C(c1ccc(OC2CCN(C(=O)c3ccc(F)cc3)CC2)nc1)N1CCOCC1	10%
CCOc1ccccc1NC(=O)c1nn(-c2ccc(OC)cc2)c(=O)c2c1c1ccccc1n2C	i
CCSC1=NC2(CCN(C(=O)NC3CCCCC3)CC2)N=C1c1ccc(OC)cc1	7.1µM*
Cc1ccccc1Cn1c2ccccc2c2cnn(CC(=O)NCc3ccccn3)c(=O)c21	0%
O=C(Nc1nccs1)c1ccc2c(c1)OCCN(c1ccccc1)C2	10µM*
COC[C@H]1C[C@@H](NC(=O)c2ccc(C(F)(F)F)cc2)[C@H](O)[C@@H]1O	-5%[44.1 µM]
COc1ccc(CN2CC3(CCN(C(=O)c4ccc(C)cc4C)CC3)C2=O)cc1	-15%
